# Bioassay records deposited in PubChem BioAssay by several laboratories.
# A selection: hits, their analogues and other compounds. The true share with any hit is near 4%.
# UGM FP inh: Mtb UDP-galactopyranose mutase inhibition; P9WIQ1; purified UGM, fluorescence polarization probe displacement; inhibition, % at 10 µM; hit rate 0.06% among 320,000; AID 504406; in the data active = inhibition above about 10%, passing the limit was not always enough; inconclusive = no clear call, values can overlap the other calls
# Mtb bLac sens: beta-lactam sensitization of Mtb H37Rv; inhibition, % at 25 µM; M. tuberculosis H37Rv growth with meropenem, percent inhibition; hit rate 0.27% among 330,000; call rule not given here;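 note: growth measured after seven days incubation then overnight dye step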
# GDH-TPI counter-1: GDH-TPI coupled enzyme inhibition counter-screen. hit rate 1.2% among 360,000. inhibition, % at 4.8 µM. GDH-TPI coupled enzyme counterscreen, NADH absorbance; in the data active = inhibition above about 30%
# RecA splice inh: blocks M. tuberculosis RecA intein splicing | P9WHJ3 | cell-free RecA intein splicing, fluorescence | inhibition, % (test concentration not listed) | hit rate 0.75% among 290,000 | AID 2221; in the data active = inhibition above about 30%; inconclusive = no clear call, values can overlap the other calls
# Rv3671c protease: inhibitors of M. tuberculosis serine protease Rv3671c; inhibition, % at 5.96 µM; hit rate 0.048% among 320,000; P9WHR9; in the data active = inhibition above about 38%;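 note: extracellular domain of Rv3671c used as enzyme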
# Mtb FBA inh: Mtb fructose-bisphosphate aldolase inhibition. P9WQA3. purified M. tuberculosis FBA, fluorescence read-out. inhibition, % at 1 µM. hit rate 2.3% among 360,000. AID 588726
# Target sequence (P9WQA3 whole entry, looked up): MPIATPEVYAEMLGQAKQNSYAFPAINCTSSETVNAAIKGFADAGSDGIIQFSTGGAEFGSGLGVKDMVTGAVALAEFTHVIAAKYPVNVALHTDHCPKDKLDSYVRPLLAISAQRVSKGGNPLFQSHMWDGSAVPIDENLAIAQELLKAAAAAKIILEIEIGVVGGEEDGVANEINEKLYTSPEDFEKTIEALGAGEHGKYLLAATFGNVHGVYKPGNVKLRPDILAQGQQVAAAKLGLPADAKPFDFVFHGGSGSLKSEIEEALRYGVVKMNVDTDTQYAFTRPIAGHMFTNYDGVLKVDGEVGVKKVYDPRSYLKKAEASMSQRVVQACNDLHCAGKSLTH
# Mtb FBA confirm: Mtb FBA inhibition, confirmed; purified M. tuberculosis FBA, fluorescence read-out; shares compounds with Mtb FBA inh; inhibition, % at 1 µM; hit rate 78% among 5,600
# GDH-TPI counter-2: counter-screen for M. tuberculosis FBA inhibitors: GDH-TPI coupled enzyme inhibition | shares compounds with Mtb FBA inh | GDH-TPI coupled enzyme counterscreen, fluorescence | inhibition, % at 1 µM | hit rate 81% among 5,600 | AID 652141; in the data active = inhibition above about 10%
# Numbers stand for hits; n = inactive; u = inconclusive; x = no result given; + = active, no number. Cut-off read from the data, not from the text of the source, unless noted: active = inhibition above about 27%; inactive = the rest.
SMILES,UGM FP inh,Mtb bLac sens,GDH-TPI counter-1,RecA splice inh,Rv3671c protease,Mtb FBA inh,Mtb FBA confirm,GDH-TPI counter-2
Cc1ccc(C(=O)N2CCN(c3ccc(N4CCOCC4)nn3)CC2)cc1,n,n,n,n,n,37,+,+
CCOC(=O)Cc1csc(NC(=O)c2ccc(C)c(S(=O)(=O)N3CCOCC3)c2)n1,x,n,n,x,n,n,x,x
CCOc1ccc(C(=O)NCc2ccccc2OC)cc1,n,n,n,n,n,n,x,x
CCCC[n+]1ccn(-c2nc3ccccc3nc2[N-]S(=O)(=O)c2ccccc2)c1,n,n,n,n,n,33,+,197
COc1ccc(/C=C/c2ccc3ccccc3[n+]2C)cc1OC,n,n,n,n,n,n,x,x
CCn1c(SCC(=O)N2CCCc3ccccc32)nnc1-c1cccs1,n,n,n,n,n,n,x,x
COc1cc(/C=C2/SC(=S)N(CCC(=O)Nc3cccnc3)C2=O)cc(OC)c1OC,x,x,n,x,x,n,x,x
Cc1ccc2c(c1)sc1nc(=O)ccn12,n,n,n,x,n,n,x,x
CC(=O)c1sc(Nc2cccc3ccccc23)nc1C,n,n,n,n,n,n,x,x
Cc1c(CCC(=O)O)c(=O)oc2cc(OCc3cccc(F)c3)ccc12,n,n,n,n,n,86,n,n
CCN(CC)c1ccc(C=Nc2ccc(C)cc2C)c(O)c1,n,n,n,n,n,n,x,x
COC(=O)/C=c1\[nH]c2nnc(C)n2c1=O,n,n,n,n,n,84,+,+
C[C@H](NC(=O)c1ccccc1)C(=O)OCC(=O)Nc1sccc1C(N)=O,n,n,n,x,n,n,x,x
Nc1cc2c(cc1Cl)-c1ccccc1C2=NO,x,x,n,x,x,n,x,x
Cc1ccc(Oc2ccc(NC(=O)CSc3n[nH]c(N)n3)cc2)cc1,n,n,n,n,n,31.6,n,n
COc1ccc(NC(=O)C2(C)Cc3c(-c4ccc(N(C)C)cc4)ccnc3O2)cn1 (stereo not given),x,x,n,x,x,40,129,103
COc1cccc(NC(=O)COC(=O)CCC(=O)c2cccs2)c1,n,n,n,x,n,n,x,x
Cc1cccc(C)c1NC(=O)/C(C#N)=C/c1ccsc1,n,n,n,n,n,n,x,x
NS(=O)(=O)c1ccc(CNC(=O)c2ccc(S(=O)(=O)NCc3ccco3)cc2)cc1,n,n,n,x,n,n,x,x
Cc1cccc(C)c1NC(=O)CN(C)C(=O)c1ccc(OCc2ccccc2)cc1,x,x,n,x,x,n,x,x
CS(=O)(=O)c1ccc(-c2cnc3c(NC=O)cc(-c4ccsc4)cn23)cc1,x,x,n,x,x,29,167,136
COc1cc(-c2c(C#N)c(N)nc(SCc3ccncc3)c2C#N)cc(OC)c1OC,n,n,n,n,n,n,x,x
O=C(O)c1ccc2c(c1)C(=O)N(CCc1ccccc1)C2=O,n,n,n,n,n,85,174,132
N=c1oc2ccc3ccccc3c2cc1C(N)=S,n,n,n,n,n,104,33,17
CCOc1c2ccc(C(=O)NCCCCc3ccccc3)cc2nn1CC,n,n,n,n,n,48,n,n
SMILES,UGM FP inh,Mtb bLac sens,GDH-TPI counter-1,RecA splice inh,Rv3671c protease,Mtb FBA inh,Mtb FBA confirm,GDH-TPI counter-2
CCN(CC(=O)Nc1c(F)cccc1F)C(=O)c1cc2ccccc2oc1=O,x,n,n,n,n,n,x,x
COc1ccc2nc(/C=N/NC(=O)[C@@H]3CCCN3C(=O)OC(C)(C)C)ccc2c1,n,n,n,n,n,99,54,46
COc1cc(NC(=O)COC(=O)Cc2ccsc2)cc(OC)c1,n,n,n,x,n,n,x,x
Cc1cc2c(C)nc3ccccc3c2o1,n,n,n,n,n,n,x,x
CCOC(=O)CNC(=O)Nc1nnc(-c2ccc(OCC)cc2)o1,n,n,n,n,n,63,n,n
CCN(CC)c1cc(C)c2cc(NC(=O)CNC(C)=O)ccc2n1,n,n,n,n,n,49,101,110
COc1cccc(C=Nc2ccccc2C(=O)Nc2ccccc2)c1O,n,n,n,n,n,30,129,107
COc1cc2c(cc1OC)C(c1cc(Br)c(OC)c(OC)c1)CC(=O)N2 (stereo not given),n,n,n,n,x,n,x,x
O=[N+]([O-])c1ccc2oc(C(O)c3cccc(Cl)c3)cc2c1 (stereo not given),n,n,n,n,n,n,x,x
O=C(O)CCNc1nc(-c2ccccc2)c2cc(Br)ccc2n1,n,n,n,n,x,n,x,x
COc1ccc2oc(C(=O)OC(C)C(=O)NC3(C#N)CCCCC3)c(C)c2c1 (stereo not given),n,n,n,n,n,28,39,29
O=C(NCc1ccc(F)cc1)c1ccc(CS(=O)(=O)Cc2ccccc2F)o1,n,n,n,n,n,55,95,83
COc1ccc(OC)c(/C=N/NC(=O)CCc2c(C)n[nH]c2C)c1,n,n,n,n,n,77.8,94.9,88.8
CC1=C(C#N)C(c2cccnc2)C2=C(CC(c3ccc(Cl)cc3)CC2=O)N1 (stereo not given),n,n,n,n,n,70,n,n
c1cnc2nc(CSc3ncn[nH]3)cn2c1,n,n,n,n,n,88,184,144
Cc1cc(C)c2cc(C#N)c(NCCCNC(=O)c3ccncc3)nc2c1,x,x,n,x,x,n,x,x
Cc1cc(OC(=O)N(C)C)nc2c1c(C)nn2C,n,n,n,n,n,n,x,x
COCCN1C(=O)CCC1(C)C(=O)NC(C)(C)C (stereo not given),x,x,x,x,x,n,x,x
Clc1ccc(C2=CSC3=NCCN23)c(Cl)c1,n,n,n,n,n,n,x,x
Cc1cc(NC(=O)c2cc(-c3cccs3)nc3ccccc23)no1,n,n,n,n,n,71,n,n
CC[C@]12c3[nH]c4cc(-c5ccco5)ccc4c3CCN1C(=O)[C@@H](CC(=O)NCCc1ccccn1)C[C@@H]2C(=O)N1CCN(C(=O)C2CC2)CC1,x,x,n,x,x,30,47,33
O=C(Nc1ccccc1)c1ccccc1N=Cc1cccc(O)c1,n,n,n,n,n,41,51,40
COc1ccc2nc(/C=N/NC(=O)[C@H](CCSC)NC(=O)OC(C)(C)C)ccc2c1,n,n,32,n,n,60,53,56
Cc1cc(OCC(=O)N2C[C@H]3C[C@@H](C2)c2cccc(=O)n2C3)c2c(C)cc(=O)oc2c1,n,n,n,n,n,34,+,+
OCCCNc1nc(-c2ccccc2)c2cc(Br)ccc2n1,n,n,n,n,n,n,x,x
CCOC(=O)c1cnc(-n2[nH]c(C)cc2=O)[nH]c1=O,n,n,n,n,n,n,x,x
CC(C)Oc1ncnc2c1[nH]c1ccccc12,n,n,n,x,n,33,165,130
